# High-throughput results as filed in PubChem BioAssay.
# aSyn UTR act: Activators working through SNCA 5'UTR binding (MLPCN); alpha-synuclein 5'UTR reporter, activators screen; activity score, % (tested at 7.5 µM), hits read low; actives 7.1% (n = 300,000); in the data active = activity score below about -60%
# * hit, by the source's call. A selection follows.
SMILES,aSyn UTR act
Cc1ccc(-c2nc(C=Nc3ccccc3)c(O)o2)cc1,-102*
CCOC(=O)c1sc(=NC(=O)c2cccc(Br)c2)n(C)c1C,-188*
Oc1ccc(N=Nc2c(O)ccc3ccccc23)cc1,-98*
COc1ccc2nc(NC(=O)C3CCCO3)sc2c1 (stereo not given),-87*
O=C1NC(=O)/C(=C\c2ccc(O)cc2O)S1,-77*
Cc1ccc(C(=O)c2cccc(N)c2)cc1C,82
CCNc1nc(N)c(C(=O)c2ccc(Cl)s2)s1,-188*
Fc1ccccc1Nc1nc2ccccc2n2nnnc12,-146*
CSc1cccc(NC(=O)c2c(Cl)cnn2C)c1,-89*
CC(=O)N(/N=C1\Sc2ccccc2C1=O)c1ccccc1C,-170*
Clc1cc(Cl)c2nc(N3CCCC3)sc2c1,-103*
Cc1ccc(-c2csc(CC(N)=O)n2)cc1,-76*
CCOC(=O)c1ccc(NC(=O)COc2ccc(CNC3CCCCC3)cc2OC)cc1,-63*
N#C/C(=C(/O)CN1CCCC1)c1nc(-c2ccccc2)cs1,-115*
COc1ccc(C(=O)/C=C/Nc2ccc(C)cn2)cc1OC,-140*
CCc1ccc(NC(=O)c2nc(S(=O)(=O)Cc3ccccc3)ncc2Cl)cc1,91
COc1ccc(Nc2oc(-c3ccccc3)nc2C#N)cc1,-112*
Nc1nc(-c2ccc(Oc3ccccc3)cc2)cs1,-123*
Cc1ccc(-c2noc(C3CCCN(C(=O)c4ccccc4Br)C3)n2)o1 (stereo not given),-92*
O=C(c1cc(-c2ccc3c(c2)OCO3)on1)N1CCN(c2ccccc2)CC1,-245*
Cc1ccc(COc2ccccc2-c2cc(C(=O)N/N=C/c3cccnc3)[nH]n2)cc1,-77*
Clc1ccc(-c2n[nH]c3c2Cc2ccccc2-3)cc1Cl,-66*
COc1ccc(OCc2cc(C(=O)N(C)Cc3cc(C4CC4)n[nH]3)no2)c(Cl)c1,-189*
C=CCNC(=O)CCc1nnc(C2(c3ccc(Cl)cc3)CCC2)o1,-120*
COc1cc(C)nc(N2CCCC(C(=O)NC3CCC(C)CC3)C2)n1 (stereo not given),-146*
SMILES,aSyn UTR act
Nc1ccc2oc3ncccc3c(=O)c2c1,-98*
Cn1c(SCc2ccc(F)cc2)nnc1-c1cnccn1,-85*
O=c1c2ccccc2nnn1COc1ccc(F)cc1Cl,-118*
Brc1ccc(-c2csc(-c3ccncc3)n2)cc1,-195*
COc1cc(/C=C/C(=O)c2ccc([N+](=O)[O-])o2)ccc1O,67
Cc1cccc(OCCCn2c(=O)sc3ccccc32)c1,-90*
CC(C)(C)SCCNC(=O)CSc1ccccc1,-72*
COC(=O)c1ccc(N=Nc2ccccc2)cc1,-132*
O=C(Nc1nccs1)c1ccc2ccccc2c1,-114*
Cc1ccc(CNC(=O)NC2CCCCC2)cc1,-92*
O=C(O)c1ccccc1-c1ccc(/C=C2\SC(=O)N(c3ccccc3)C2=O)o1,-72*
CCC1CCc2c(sc(NC(=O)c3ccco3)c2C(N)=O)C1 (stereo not given),-246*
c1ccc(Cn2cc(CSc3ccccc3)nn2)cc1,-137*
Cc1ccccc1Nc1nc(-c2sc(NC(=O)c3cccc(Cl)c3)nc2C)cs1,-145*
COC(=O)c1ccc(OCCOc2ccccc2)cc1,-131*
CC1CCN(C(=O)c2cc3ccccc3c(=O)o2)CC1,-78*
O=C(O)c1ccc(N/N=C/c2ccc(F)c(F)c2)cc1,-73*
CN(C)CCCN(C(=O)c1ccc2c(c1)CCCC2)c1nc2c(F)cccc2s1,-157*
O=C1OCCC1Sc1nnc(-c2ccc3c(c2)OCO3)o1 (stereo not given),55
O=C(Nc1cc2cc([N+](=O)[O-])ccc2oc1=O)c1cccs1,-76*
COc1ccc(-c2nc(-c3ccc(NC(=O)c4ccc(Br)o4)cc3)no2)cc1OC,-136*
CN(C)C(/C=C/Nc1ccc(F)cc1)=C(C#N)C#N,-63*
CCc1ccc(-n2cc(-c3ccc([N+](=O)[O-])cc3)[nH]c2=S)cc1,-108*
CC1CCN(c2ccc(-c3cccs3)nn2)CC1,102
CCN(CC)CCCNc1oc(/C=C/c2ccccc2)nc1C#N,-64*
SMILES,aSyn UTR act
Cc1ccccc1Cn1nnc(-c2ccc3c(c2)OCO3)n1,-168*
COc1ccc(C(=O)N/N=C/c2ccc(SC)cc2)cc1,-65*
CCOc1ccc(NC(=O)c2cccnc2C(=O)O)cc1,-109*
O=C(C1CC(c2ccc(F)cc2)=NO1)N1CCCCC1 (stereo not given),-141*
CC1CCCN(c2ccc(C(=O)NCc3ccccc3)cn2)C1 (stereo not given),-103*
Cc1ccc(-c2csc(NC(=O)c3ccc(Br)cc3)c2C(=O)O)cc1,-91*
Clc1nc(-c2cccnc2)nc2scc(-c3ccccc3)c12,-134*
N/C(=N\OC(=O)COc1ccccc1Cl)c1ccc(Cl)cc1,-90*
Cc1cccc(/N=C/c2c(O)[nH]c3ccccc23)n1,-211*
COc1ccccc1/C=N/N(C(C)=O)c1nc(-c2ccc(F)cc2)cs1,-121*
CCCCNc1c(-c2ccc(-c3cccc(Cl)c3)cc2)nc2ccccn12,-105*
CN(C)c1ccc(NC(=O)CCn2c(=S)oc3ccccc32)cc1,-100*
O=C(Nc1ccc(F)cc1)c1nsc(Cl)c1Cl,-178*
CC1(C)CC(=O)c2sc(NC(=O)c3ccco3)nc2C1,-120*
Cc1ccc(/C(N)=N/OC(=O)/C=C/c2ccccc2)cc1,-63*
Clc1ccc(-c2csc(N3CCC(c4ccccc4)C3)n2)cc1 (stereo not given),-226*
Cc1cc(/C=C2/C(=O)N(C)C(=S)N2C)ccc1N1CCCC1,-212*
O=c1nc2c(-c3ccccc3F)n[nH]n2c2ccccc12,-146*
Nc1ccc(C(=O)N/N=C/c2cn(Cc3ccccc3F)c3ccccc23)cc1,72
O=C(CSc1nc(-c2ccc(F)cc2)cs1)N1CCOCC1,-119*
Cc1ccccc1NC(=O)N1CCc2ccccc2C1,-80*
Cc1cc2c(C)nc(-c3ccccc3)nc2o1,-167*
CC(=O)c1cccc(NC(=O)c2ccc(-c3ccccc3[N+](=O)[O-])o2)c1,-238*
COc1ccc2[nH]c(=O)c(CN(Cc3cccs3)S(=O)(=O)c3c(C)ccc4nsnc34)cc2c1,89
CCc1ccc2nc(NC(=O)CSCc3c(C)noc3C)sc2c1,-73*
SMILES,aSyn UTR act
CC(C)(C)n1nc2c(c1NC(=O)c1cc([N+](=O)[O-])ccc1Cl)CS(=O)(=O)C2,-95*
CCOC(=O)Nc1ccc(C(=O)/C=C/c2ccccc2)cc1,-69*
CC(C)CCn1cnc2c(cnn2-c2ccc(F)cc2)c1=O,-83*
O=c1/c(=C\c2cccnc2)sc2nc3ccccc3n12,-107*
O=C(COc1ccccc1)Nc1ccccc1F,-140*
C=C(C)c1cccc(C(C)(C)NC(=O)Nc2ccc(C)cn2)c1,-91*
CN(C)C(=O)CSc1nnc(C23CC4CC(CC(C4)C2)C3)o1,-160*
O=C(c1cc(-c2ccc(Cl)c(Cl)c2)on1)N1CCCCC1,-193*
Cc1csc2nc(CSc3ccc(Cl)cc3)cn12,-103*
COc1ccc(-c2cn3cc(C(F)(F)F)cc(Cl)c3n2)cc1,-197*
COc1ccc(NC(=O)c2ccc(OC(F)F)cc2)cc1Cl,-167*
c1cncc(-c2nc3c(ccc4ccccc43)[nH]2)c1,-193*
CC(C)NC(=O)c1ccc(COc2ccc(C(C)(C)C)cc2)o1,-136*
Cc1cnc(C(=O)NCCc2ccc(Cl)cc2)cn1,-114*
Cc1ccccc1C(=O)Nc1nnc(SC(C)C)s1,-97*
